The record followed here is PubChem BioAssay AID1566 (Sanford-Burnham Center for Chemical Genomics, 2009).

The campaign covered roughly 290,000 compounds. About 1,800 (0.62%) were called active. This excerpt belongs to a sample that is enriched for actives. Unmarked numbers belong to inactive results. No stated cut-off is given here; in the data, active means inhibition above about 50%; inactive means the rest.

The experiment can be described thus: NOD2 signaling inhibitors, cell-based, luminescence, uHTS, HEK293 (AID 1566). Particulars: HEK293 NOD2/NF-kB luciferase reporter, at 4 µM, active compounds read high.
For orientation: inhibition means the drop in the measured response relative to a control, in per cent. Turning to `Cn1ncnc2c(=O)n(C)c(=O)nc1-2`, the inhibition was 45.4%.
Consider `CN(C)C(=O)Oc1ccc2c(c1)O/C(=C\c1ccc(Cl)cc1)C2=O`, for which the inhibition was -16.2%.
For the compound `NC(=S)c1cn(C2OC(CO)C(O)C2O)c2ncnc(N)c12` (stereo not drawn), the inhibition was 69.1% (active).
For `C[C@H]1[C@H](OC(=O)CCC(=O)NCc2ccc(C(=O)O)cc2)O[C@@H]2O[C@@]3(C)CC[C@H]4[C@H](C)CC[C@@H]1C24OO3`, the inhibition is 26.4%.
Take `CC1(c2ccc(Cl)cc2Cl)OCC(Cn2cncn2)O1` (stereo not drawn): the inhibition is 60.3% (active).
Turning to `Cn1cccc1CN1CCN(C(=O)COc2ccccc2)CC1`, the inhibition was 16.7%.
As to `COc1ccc(-c2nc(CSCC(=O)N3CCC4(CC3)OCCO4)c(C)o2)cc1OC`, the inhibition was -11.2%.
On to `C[C@H]1C[C@@H](C)C(=O)[C@@H]([C@H](O)CC2CC(=O)NC(=O)C2)C1`, for which the inhibition was 73% (active).
For `CC(=O)Nc1cc(C(=O)N2CCC3(CC2)OCCO3)ccc1S(=O)(=O)c1ccc(Cl)cc1`, the inhibition was 6.8%.
Take `CC12CC[C@H]3[C@@H](CCC4(O)C[C@H](O)CCC34/C=N/NC(=O)c3ccccc3Cl)C1(O)CCC2C1=CC(=O)OC1` (stereo partly drawn): the inhibition is 25.4%.
`COc1ccc2[nH]c(C)c(CCNCc3cc(OC)c(OC)c(OC)c3)c2c1`: the inhibition was 6.9%.
With `CCCNS(=O)(=O)c1ccc(OCC(=O)N2CCN(Cc3ccc4c(c3)OCO4)CC2)cc1`, the inhibition was 20.9%.
As for `Cc1c(C(=O)Nc2ccccc2)cc(-c2ccccc2)n1CCCN1CCOCC1`, the figure is 8.6%; as for `C=CCn1c(O)c(C(C)=NC2CC2)c(=O)[nH]c1=O`, 4.6%; as for `O=c1cc(CN2CCNCC2)nc2sccn12`, 8.2%.
`O=C(NCc1cccnc1)Nc1ccc([N+](=O)[O-])cc1`: the inhibition was -1.2%.
Take `Cc1nc2ccc(Cl)cc2c(=O)n1-c1cccc(Cl)c1`: the inhibition was -2.1%.
For `O=C(Nc1cccc(OC(=O)N2CCCCC2)c1)N1CCOCC1`, the inhibition is -0.1%.
As for `FC(F)(F)c1cccc(C2NCc3ccccc3-n3cccc32)c1` (stereo not drawn), the inhibition is 9.8%.
On to `O=c1c2ccccc2nc(/C=C/c2ccc(O)cc2)n1-c1ccccc1O`, for which the inhibition is -2.5%.
Regarding `Cc1ccc(N2C(=O)NC(=O)/C(=C\c3ccc([N+](=O)[O-])o3)C2=O)cc1`, the inhibition is 10.6%.
As for `COc1ccc(C(=O)N/N=C/C23CC[C@@H](O)CC2(O)CC[C@@H]2[C@@H]3CCC3(C)C(C4=CC(=O)OC4)CCC23O)cc1` (stereo partly drawn), the figure is 27.3%; as for `CCOc1ccc(-c2cc(C)[n+](CCO)c(-c3ccc(OCC)cc3)c2)cc1`, 0.3%.
As for `CCOc1cccc(=NC2CCCCC2)c2c(C)n(C)c(C)c12`, the figure is 27%; as for `COc1ccc(CNCCc2c(C)[nH]c3ccc(OC(F)(F)F)cc23)c(OC)c1`, 57.8% (active); as for `Cc1c(C(=O)N2CCC3(CC2)OCCO3)oc2ccc(S(=O)(=O)N3CCOCC3)cc12`, 9.5%.
`O=C(COc1ccc2ccc(=O)oc2c1)N1C[C@H]2C[C@@H](C1)c1cccc(=O)n1C2`: the inhibition was -2.7%.
For `CC(=O)Nc1cc(C(=O)N2CCC3(CC2)OCCO3)ccc1S(=O)(=O)c1ccc(C)cc1`, the inhibition is 52.9% (active).
Regarding `CCOC(=O)C1=CC(=C2C(=O)N(CC)C(=S)N(CC)C2=O)c2ccccc2O1`, the inhibition was 18.1%.
As for `CCn1nc(-c2cccs2)nc2c(=O)n(C)c(=O)nc1-2`, the figure is 72.1% (active); as for `Cc1[nH]c2ccc(OC(F)(F)F)cc2c1CCNCc1ccc(Cl)cc1`, 2.1%; as for `CC(C)c1oc(=O)cc2c1[C@@H](O)[C@H]1OC(=O)[C@@]3(C)CC[C@@H](O)[C@@]2(C)C13` (stereo partly drawn), 20%.
For `O=[N+]([O-])c1ccccc1CN1CC=C(c2ccc(F)cc2)CC1`, the inhibition was -15.5%.
Consider `CC(C)c1oc(=O)cc2c1[C@@H](O)[C@H]1OC(=O)[C@@]3(C)C[C@@H](O)[C@@H](O)[C@@]2(C)C13` (stereo partly drawn), for which the inhibition is 64.6% (active).
Turning to `Cc1ccc(CN2CCN(CC(=O)N3CCC4(CC3)OCCO4)C2=O)cc1`, the inhibition was -1.6%.
`CCOc1ccc(N=Cc2c(O)n(Cc3ccccc3)c(=S)[nH]c2=O)cc1`: the inhibition is 8.4%.
With `O=c1[nH]c(=O)n(CCC2=CCCCC2)c(O)c1/C=N/Nc1ccccc1`, the inhibition is 15.6%.
`O=C(c1ccc(N2CCCCCC2)c([N+](=O)[O-])c1)N1CCC2(CC1)OCCO2`: the inhibition was 73.2% (active).
As for `CCCC1COC(Cn2cncn2)(c2ccc(Cl)cc2Cl)O1` (stereo not drawn), the figure is 5.9%.
Turning to `CC(C(=O)c1ccc(Cl)cc1Cl)n1cncn1` (stereo not drawn), the inhibition is -37.6%.
Regarding `COC(=O)c1nc(-c2ccc3c(n2)C(=O)C(N)=C(OC)C3=O)c(N)c(-c2ccc(OC)c(OC)c2O)c1C`, the inhibition was 57.2% (active).
For the compound `N=C1C(c2ccccc2)=C(O)CN1Cc1ccco1`, the inhibition is 8.2%.
Turning to `COc1ccccc1/C=C1\C(=O)NC(=S)N(c2ccccc2)C1=O`, the inhibition is 11.6%.
Take `CCCCNS(=O)(=O)c1ccc(OCC(=O)N2CCN(Cc3ccc4c(c3)OCO4)CC2)cc1`: the inhibition is 51.1% (active).
Regarding `CCc1ccc(OCC(=O)N2CCN(Cc3ccc4c(c3)OCO4)CC2)cc1`, the inhibition is -4.3%.
Take `O=C(c1ccc(N2CCCCC2)c([N+](=O)[O-])c1)N1CCC2(CC1)OCCO2`: the inhibition was 9.1%.
Regarding `O=C(Nc1ccc(OC(=O)N2CCCC2)cc1)N1CCOCC1`, the inhibition was 12.5%.
Consider `CCOc1ccc(-c2cc(C)[n+](CCN3CCOCC3)c(-c3ccc(OCC)cc3)c2)cc1`, for which the inhibition is 21.6%.
